Laboratory results taken from PubChem BioAssay AID485346 (Sanford-Burnham Center for Chemical Genomics, 2010).
In all, about 330,000 compounds went through this assay and about 10,000 (3%) were called active.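 Rule for the calls: active = inhibition of at least 50% at 8 µM in the primary screen; inactive = the rest.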 Shown is part of a subset that was picked to be rich in actives.

What follows are molecules tested against Protein Mdm4 (Homo sapiens) + E3 ubiquitin-protein ligase Mdm2 (Homo sapiens) (UniProt O15151+Q00987) (assay: disruptors of Mdm2/MdmX RING complex – cell-based, luminescence, split luciferase, SaOS-2, uHTS, primary screen (AID 485346)). Conditions: SaOS-2 split-luciferase Mdm2/MdmX complementation, at 8 µM, active compounds read high.
Protein Mdm4 (Homo sapiens) + E3 ubiquitin-protein ligase Mdm2 (Homo sapiens), sequence (O15151 whole entry, looked up): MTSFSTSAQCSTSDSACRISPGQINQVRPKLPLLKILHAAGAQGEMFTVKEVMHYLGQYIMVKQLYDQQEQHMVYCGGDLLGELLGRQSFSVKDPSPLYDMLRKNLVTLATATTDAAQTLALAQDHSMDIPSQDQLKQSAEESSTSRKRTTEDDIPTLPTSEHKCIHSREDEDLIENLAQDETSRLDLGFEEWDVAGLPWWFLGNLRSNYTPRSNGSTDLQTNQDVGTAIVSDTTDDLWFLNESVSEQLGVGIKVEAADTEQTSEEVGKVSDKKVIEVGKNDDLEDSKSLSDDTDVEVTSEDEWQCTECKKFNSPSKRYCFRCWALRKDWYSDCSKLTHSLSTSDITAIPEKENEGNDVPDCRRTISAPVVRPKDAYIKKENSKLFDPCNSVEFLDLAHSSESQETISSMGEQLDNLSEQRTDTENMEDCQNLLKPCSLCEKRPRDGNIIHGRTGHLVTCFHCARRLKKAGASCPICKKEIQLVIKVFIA
Protein Mdm4 (Homo sapiens) + E3 ubiquitin-protein ligase Mdm2 (Homo sapiens), sequence (Q00987 whole entry, looked up): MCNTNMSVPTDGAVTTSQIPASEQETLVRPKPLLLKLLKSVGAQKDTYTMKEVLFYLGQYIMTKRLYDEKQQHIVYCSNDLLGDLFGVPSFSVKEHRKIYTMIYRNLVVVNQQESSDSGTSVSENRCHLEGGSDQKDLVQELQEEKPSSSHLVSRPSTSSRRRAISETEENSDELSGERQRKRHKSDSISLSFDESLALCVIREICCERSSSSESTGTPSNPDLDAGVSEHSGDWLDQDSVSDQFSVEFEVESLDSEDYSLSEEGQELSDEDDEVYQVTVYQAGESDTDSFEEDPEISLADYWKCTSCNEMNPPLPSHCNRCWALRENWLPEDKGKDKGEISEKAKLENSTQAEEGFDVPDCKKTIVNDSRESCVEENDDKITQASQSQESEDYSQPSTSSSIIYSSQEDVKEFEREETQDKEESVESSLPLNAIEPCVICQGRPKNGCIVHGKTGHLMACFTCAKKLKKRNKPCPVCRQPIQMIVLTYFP
`C=CCn1c(=S)[nH]c2nc3c(cc2c1=O)COC(C)(C)C3` was tested, and the inhibition was -32.6% (inactive).
With `CCOC(=O)c1ccc(NC(=O)c2nc[nH]c2C(=O)N[C@@H](CCCCNC(=O)OC(C)(C)C)C(=O)OC(C)(C)C)cc1` the inhibition was 53.6% (active).
For `CCOc1ccc(N/C=C/C(=O)c2ccccc2)cc1`, the inhibition was -143% (inactive).
In the case of `CCN(CC(=O)Nc1c(F)cccc1F)C(=O)c1ccc(-c2ccccc2)cc1`, the inhibition is reported as -3.86% (inactive).
`CCOC(=O)C1=C(C)c2ccccc2OC1(C)C(=O)OCC` (centres undefined) was tested, and the inhibition was 11.2% (inactive).
With `COCCNC(=O)COc1ccc(N(C)S(=O)(=O)c2ccc3ccccc3c2)cc1` the inhibition was 16.8% (inactive).
`Cc1cc(NC(=O)CCC(=O)N(c2cccc(F)c2)C(C(=O)NC2CCCC2)c2ccncc2)no1` (centres undefined) was tested, and the inhibition was -20% (inactive).
For `CCCN(CCC)c1c([N+](=O)[O-])c(=O)oc2ccccc12`, the inhibition was -1.56% (inactive).
`COc1cc(OC)cc(-c2sc3ccc(OC)cc3c2-c2ccc3cc[nH]c3c2)c1` was tested, and the inhibition was 13.6% (inactive).
For `Cc1ccccc1C(OCCN(C)C)C1CCCCC1` (centres undefined), the inhibition was 25.8% (inactive).
In the case of `COc1ccc(N(C(=O)c2ccc(C)cc2)S(=O)(=O)c2cccs2)cc1`, the inhibition is reported as 17.4% (inactive).
`CN(C)CCn1c(=S)[nH]c2ccc(Cl)cc2c1=O` was tested, and the inhibition was 8.17% (inactive).
In the case of `C=C1CCN([C@H](C(=O)NCc2cc(OC)c(OC)c(OC)c2)C(C)C)S(=O)(=O)c2ccccc21`, the inhibition is reported as -24.7% (inactive).
For `Oc1ccccc1C1=NN(c2ccccc2)C(c2ccccc2)C1` (centres undefined), the inhibition was 58.3% (active).
With `Cc1ccc(C)c(CN2CCC(CNC(=O)Nc3ccc(C)c(F)c3)CC2)c1` the inhibition was 42.6% (inactive).
With `COc1ccccc1N1CCN(c2ncnc3sc(C)c(-c4ccccc4)c23)CC1` the inhibition was 69.2% (active).
With `COc1cc2[nH]c(=S)n(CCN3CCCCC3C)c(=O)c2cc1OC` (centres undefined) the inhibition was 39.9% (inactive).
With `CCCCCCc1cc2cc(-c3nnc(-c4ccccc4)o3)c(=O)oc2cc1O` the inhibition was 84.7% (active).
For `CCCCCCC(=O)N(O)C1CC(=O)N(c2ccccc2)C1=O` (centres undefined), the inhibition was 61.2% (active).
`CCOC(=O)c1c(-c2ccc(-c3ccccc3)cc2)csc1NC(=O)CCC(=O)O` was tested, and the inhibition was 9.19% (inactive).
With `O=C(c1ccccc1)N1N=C(c2ccccc2O)CC1c1ccc(Br)cc1` (centres undefined) the inhibition was 12% (inactive).
In the case of `CCSc1nsc(NC(=O)Nc2cccc(C(C)=O)c2)n1`, the inhibition is reported as 62.3% (active).
For `CN(C)CC(O)COc1ccc(C(C)(C)c2ccc(OCC(O)CN(C)C)cc2)cc1` (centres undefined), the inhibition was 97.5% (active).
For `CC(C)(C)OC(=O)C[C@@H]1C/C=C\C[C@@H](CC(=O)N[C@H](CO)Cc2ccccc2)C(=O)NC[C@@H](c2ccccc2)OC1=O`, the inhibition was 13.2% (inactive).
With `CCOc1ccc(C2c3[nH]c4ccccc4c3CCN2Cc2cccn2-c2ncccn2)cc1` (centres undefined) the inhibition was 76.2% (active).
With `Cc1ccnc(NC(=O)C2CCN(S(=O)(=O)c3c(C)c(C)cc(C)c3C)CC2)c1` the inhibition was 84.8% (active).
`Cc1ccc(N(Cc2cc3ccccc3[nH]c2=O)C(=O)c2cccs2)cc1` was tested, and the inhibition was -12.3% (inactive).
In the case of `Cc1cc(C)n2nc(C(=O)OC(C)C(=O)c3cc(C)c(C)cc3C)nc2n1` (centres undefined), the inhibition is reported as 1.62% (inactive).
For `COc1cc(C2CC(=O)Oc3cc(OC)c(OC)c(OC)c32)cc(OC)c1OC` (centres undefined), the inhibition was -1.07% (inactive).
In the case of `CCC(C)(C(=O)Nc1ccccc1C)N(C(=O)CNC(C)=O)c1ccc(C)cc1` (centres undefined), the inhibition is reported as -5.46% (inactive).
`O=C(NCC#CCSc1nnc(-c2cccc3ccccc23)o1)c1cccs1` was tested, and the inhibition was 81.5% (active).
For `COc1ccc2nc(/N=C(\N)NC(=O)Nc3ccccc3)nc(C)c2c1`, the inhibition was 29% (inactive).
With `CCCC(=O)NC(C)C(c1cccs1)N1CCN(c2ccccc2)CC1` (centres undefined) the inhibition was 18.2% (inactive).
For `Cc1ccc2c(cnn2C(=O)CCC(=O)NC2CCCC2)c1`, the inhibition was 7.95% (inactive).
With `COc1ccc(C2CC(c3ccc([N+](=O)[O-])cc3)=NN2C(C)=O)cc1` (centres undefined) the inhibition was -14% (inactive).
In the case of `c1coc(CNc2ncnc3ccccc23)c1`, the inhibition is reported as -3.14% (inactive).
With `CCc1nc(C)cn1S(=O)(=O)c1cc(OC)c(C)cc1C` the inhibition was 8.72% (inactive).
For `Cc1ccccc1NC(=O)c1ccccc1NS(=O)(=O)c1cccc2cccnc12`, the inhibition was 11.2% (inactive).
For `C=CCC[C@H](Cc1ccc(F)cc1)C(=O)OC[C@@H](NC(=O)[C@@H](CC=C)CC(=O)N[C@H](CO)Cc1ccccc1)C(C)(C)C`, the inhibition was 46.7% (inactive).
With `CCc1cccc(NC(=O)COC(=O)c2cc(=O)c3ccccc3o2)c1` the inhibition was 13.3% (inactive).
In the case of `Cc1cc(C(=O)O)c(S(C)(=O)=O)s1`, the inhibition is reported as 24.5% (inactive).
In the case of `Cc1ccccc1CNC(=O)CCC(=O)N1Cc2ccccc2Oc2ncccc21`, the inhibition is reported as 18.7% (inactive).
With `COc1ccc(-c2nn(-c3ccccc3)cc2/C=N/Nc2ccccn2)cc1OC` the inhibition was 34.3% (inactive).
In the case of `Cc1cc(C)c2c(-c3ccc(F)cc3)c(C#N)c(=O)n(C)c2n1`, the inhibition is reported as 51.8% (active).
With `CCN(CC(=O)Nc1ccc(NC(C)=O)cc1)C(=O)C1CC(=O)N(Cc2ccc(C)cc2)C1` (centres undefined) the inhibition was -26.3% (inactive).
With `O=c1cc(C(F)(F)F)[nH]c(=O)n1C1CCCCC1` the inhibition was -23.2% (inactive).
`COc1ccc(COC(=O)NC(C(=O)O)c2ccccc2)cc1` (centres undefined) was tested, and the inhibition was 7.43% (inactive).
With `COC(=O)c1ccc(COC(=O)c2cnc(Cl)c(Cl)c2)cc1` the inhibition was 0.646% (inactive).
With `C=CCOc1c2ccc(C(=O)N(CC)c3ccc(OC)cc3)cc2nn1C` the inhibition was 13.6% (inactive).
In the case of `O=C(OCC(=O)N1CCCCCC1)c1ccc(Cl)nc1`, the inhibition is reported as 0.359% (inactive).
With `CCOC(=O)C1=CN(Cc2ccc(Br)cc2)S(=O)(=O)NC1C` (centres undefined) the inhibition was 12.1% (inactive).
In the case of `N#Cc1c(N)nc2c3c(sc(=N)c2c1N)NC(=O)CC3c1ccccc1Cl` (centres undefined), the inhibition is reported as 68.7% (active).
For `COc1ccc(C)cc1NC(=O)CSc1nnc2ccc(-c3ccccn3)nn12`, the inhibition was 15.8% (inactive).
In the case of `C=CC1=C(C(=O)O)N2C(=O)[C@@H](NC(=O)/C(=N\OCC(=O)O)c3csc(N)n3)[C@H]2SC1`, the inhibition is reported as 16% (inactive).
In the case of `Nc1nonc1-c1nc2ccccc2n1Cc1ccc(F)cc1`, the inhibition is reported as 53.7% (active).
With `Cc1nc(C)c(C(=O)N(c2ccc(C)c(C)c2)C(C(=O)NCc2ccco2)c2ccccc2)s1` (centres undefined) the inhibition was -6.49% (inactive).
`COC(=O)C(C(=O)Nc1cccc(C)n1)C1CCCCCC1` (centres undefined) was tested, and the inhibition was 10.4% (inactive).
`Cc1cccc(NC(=O)c2nnn(-c3cccc(C(F)(F)F)c3)c2N)c1` was tested, and the inhibition was 8% (inactive).
`COc1ccc(NS(=O)(=O)c2cc(NC(=O)COc3ccccc3F)ccc2OC)cc1` was tested, and the inhibition was 14.4% (inactive).
